Screening results: PubChem BioAssay, several laboratories
The list is not random: actives were taken first. Their share in the collection is about 2.1%.
aSyn UTR inh: MLPCN primary screen, SNCA 5' untranslated region; alpha-synuclein 5'UTR reporter, inhibitor activity; inhibition, % (tested at 7.5 µM); 300,000 compounds, 0.82% hits; AID 1813, 2009; in the data active = inhibition above about 60%;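 note: H4 neuroglioblastoma cells stably carrying SNCA 5'UTR luciferase fusion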
Wee1 stabilizer: Wee1 degradation inhibitors, primary screen, cell-based, HeLa, Wee1K328M-luciferase, luminescence; HeLa Luc-Wee1K328M stability; 100% = proteasome inhibitor MG132 effect; reporter increase, % at 5 µM; 220,000 compounds, 1.2% hits;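 active = activation above the mean of all tested compounds plus 3 SD, set per screening run, cut at about 8.8% in these data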;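 note: cells exposed to compound for 20 h before luminescence read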
Target sequence (P30291 whole entry K328M): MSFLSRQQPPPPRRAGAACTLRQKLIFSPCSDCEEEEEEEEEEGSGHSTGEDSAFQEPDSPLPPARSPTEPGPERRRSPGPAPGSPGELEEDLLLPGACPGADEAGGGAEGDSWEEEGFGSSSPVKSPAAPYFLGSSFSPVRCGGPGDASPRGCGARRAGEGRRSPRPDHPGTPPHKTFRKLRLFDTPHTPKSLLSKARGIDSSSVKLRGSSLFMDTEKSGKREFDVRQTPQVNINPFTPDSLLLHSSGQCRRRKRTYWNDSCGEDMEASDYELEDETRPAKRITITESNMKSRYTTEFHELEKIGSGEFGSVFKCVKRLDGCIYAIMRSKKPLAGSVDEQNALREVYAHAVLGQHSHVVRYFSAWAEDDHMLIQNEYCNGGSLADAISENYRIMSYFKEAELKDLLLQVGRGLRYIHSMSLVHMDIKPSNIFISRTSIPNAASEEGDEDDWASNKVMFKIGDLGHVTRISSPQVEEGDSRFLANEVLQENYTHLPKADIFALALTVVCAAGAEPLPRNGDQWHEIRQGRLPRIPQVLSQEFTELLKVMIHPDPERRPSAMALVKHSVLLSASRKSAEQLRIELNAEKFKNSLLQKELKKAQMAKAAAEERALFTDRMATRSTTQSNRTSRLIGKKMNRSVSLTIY
Platelet DG rel: inhibitors of platelet dense granule secretion, primary screen, cell-based, MLPCN, human platelets | 300,000 compounds, 0.22% hits | AID 1663, 2009 | human platelet-rich plasma, SFLLRN dense granule ATP release, luminescence | inhibition, %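 (compounds screened at 7.5 µM in platelet-rich plasma)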;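 active = mean replicate score, as percent of positive control, at or above 50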
KLF5 inh: KLF5 expression inhibitors, primary screen, DLD-1 cells, luminescence; DLD-1 KLF5 promoter-luciferase reporter; inhibition, % at 5 µM; 290,000 compounds, 0.23% hits;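 active = inhibition above a per-plate limit of that plate's mean compound inhibition plus 3 SD, cut at about 60% in these data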;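 note: higher means less KLF5 promoter-driven luciferase light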
HIF activator: HIF pathway transcriptional activators, primary screen, cell-based, U2OS HRE-luciferase, luminescence; AID 1910, 2009; U2OS HRE-luciferase reporter; normalized: DMSO 0%, desferrioxamine 100%; activation, % at 7.5 µM (by protocol); 300,000 compounds, 0.32% hits;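 active = mean activation of at least 10% of the iron chelator positive control signal, with at least half of replicates also reaching 10%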
Wee1 degr conf: Wee1 degradation inhibitors, confirmation, cell-based, HeLa, Wee1K328M-luciferase, luminescence, triplicate; shares compounds with Wee1 stabilizer; HeLa Luc-Wee1K328M degradation; vehicle 0%, proteasome-blocked wells 100%; activation, % at 5 µM; 1,100 compounds, 4% hits; AID 1410, 2008; in the data active = activation above about 8.9%
A number is an active result; . = inactive; ? = inconclusive; / = no result shown.

SMILES | aSyn UTR inh | Wee1 stabilizer | Platelet DG rel | KLF5 inh | HIF activator | Wee1 degr conf
S=C(NCc1ccco1)NCC1CCCO1 (centres undefined) | . | . | . | . | . | /
Cc1cc(NC(=O)CSc2nc3c([nH]c4ccccc43)c(=O)n2-c2ccccc2F)no1 | . | / | . | . | . | /
Cc1ccc(NC(=O)COc2ccccc2C=O)cc1Cl | . | 16 | . | . | . | .
Cc1cc(C(=O)CSc2cccc[n+]2[O-])c(C)n1-c1ccccc1 | ? | . | . | . | . | /
Cc1cccc(NC(=O)C(Cc2ccccc2)n2cccc2)c1 (centres undefined) | . | . | . | . | . | /
CC(C)CCN1CCN(Cc2ccc(C#CC(C)(C)O)s2)CC1CCO (centres undefined) | . | 11 | . | . | . | .
Cc1ccc(C)c(NC(=O)CN(C)C(=O)c2ccccc2Cc2ccccc2)c1 | . | / | . | / | . | /
C=CCNC(=S)N1CCN(S(=O)(=O)c2ccc(C)cc2)CC1 | . | 17 | . | . | . | .
NNC(=O)CNc1ccccc1Cl | . | 11 | . | . | . | .
Cc1ccc(/C=C/C(=O)OCc2nc(N)nc(Nc3ccccc3C)n2)o1 | . | 13 | . | . | . | .
CC1c2ccsc2CCN1C(=O)NC(=O)c1ccc(Cl)cc1 (centres undefined) | . | 14 | . | . | . | .
Cc1cc(C)c(C)c(OCCN2CCOCC2)c1 | . | / | . | . | . | /
COc1ccc(Nc2nc(S(=O)(=O)c3ccc(C)cc3)c(Cl)s2)cc1 | . | 11 | . | . | . | .
O=C(NCc1nnnn1-c1ccc(F)cc1)c1ccc([N+](=O)[O-])o1 | . | / | . | / | . | /
CC1(C)NC(=O)N(CCCCOc2ccccc2[N+](=O)[O-])C1=O | . | 11 | . | . | . | .
CC(=O)c1cccc(N(C(=O)CNC(=O)c2ccco2)C(C(=O)NCc2ccco2)c2ccccc2)c1 (centres undefined) | . | 19 | . | . | . | .
O=C(CSCc1ccccc1)Nc1ccc2c(c1)OCO2 | . | 12 | / | . | . | .
COc1ccccc1C(=O)Nc1ccc2c(c1)nc(CN1CCCCC1)n2C | . | . | . | . | . | /
CC(=O)Nc1ccc(S(=O)(=O)Nc2nc3cc4c(cc3nc2Cl)OCCO4)cc1 | . | 11 | . | . | . | .
CCc1cccc(C)c1NC(=O)C1CN(S(=O)(=O)c2ccccc2)CCN1S(=O)(=O)c1ccccc1 (centres undefined) | . | . | . | . | . | /
CC(C)n1c(NCCO)nc2ccccc21 | . | 11 | . | . | . | .
CNc1oc(-c2ccccc2Cl)nc1C#N | . | 13 | . | . | . | .
CC(C)C1OC2(C)OC(=N)C1(C#N)C(C#N)(C#N)C2c1ccccc1 (centres undefined) | . | 17 | . | . | . | .
COc1ccccc1N1CCN(S(=O)(=O)CCNC(=O)C2CC(=O)N(c3ccccc3)C2)CC1 (centres undefined) | . | / | . | . | . | /
CCCC(=O)NC(c1ccc(N(C)C)cc1)c1c(O)ccc2ccccc12 (centres undefined) | . | . | . | . | / | /
SMILES | aSyn UTR inh | Wee1 stabilizer | Platelet DG rel | KLF5 inh | HIF activator | Wee1 degr conf
Cc1ccccc1NC(=O)Cn1nnc(C(=O)NCc2ccco2)c1N | . | . | . | . | . | /
N#Cc1cnc(SCCc2ccccc2)nc1N | . | 28 | . | . | . | .
COc1ccccc1-c1nnc(Nc2nc3c(OC)cccc3s2)o1 | 81 | 15 | . | . | . | .
COc1ccc(Oc2c(C(F)(F)F)oc3cc(OCC(=O)O)ccc3c2=O)cc1 | . | / | . | . | . | /
Cc1ccoc1C(=O)Nc1ccc2ccccc2c1 | . | / | . | . | . | /
CCN1CCN(c2ccc([N+](=O)[O-])cc2S(=O)(=O)N2CCOCC2)CC1 | . | 11 | . | . | . | .
S=c1[nH]nc(Nc2ccc(Cl)cc2)s1 | . | 15 | . | . | . | .
O=C(Cn1cnc2ccccc2c1=O)OCC(=O)c1ccc2c(c1)OCCO2 | . | 11 | . | . | . | .
O=C(Cn1cnc2ccccc2c1=O)Nc1ccc2c(c1)OCCO2 | . | 11 | . | . | . | .
S=C(Nc1ccccc1)N1CCN(Cc2ccccc2)CC1 | . | . | . | . | . | /
CCc1c(C)c(C#N)c2nc3ccccc3n2c1NCCOC | . | / | . | . | . | /
Cc1cccc(OCCSc2nc3ccccc3n2CCC(=O)O)c1 | . | / | . | . | . | /
COC(=O)CC1C(=O)NCCN1C(=O)CSc1nc2ccccc2o1 (centres undefined) | . | 12 | . | . | . | .
COc1ccc(OC)c(NC(=O)CSc2ccc(-c3cccnc3)nn2)c1 | . | / | . | . | . | /
COc1cc(/C=C/C2=NNC(=O)CC2)cc(OC)c1OC | . | / | / | . | . | /
CC(=O)N(c1nc(CCl)cs1)c1c(C)cc(C)cc1C | . | . | . | . | . | /
O=C(O)CCCn1cc(NC(=O)c2cccc(F)c2)cn1 | . | 13 | . | . | . | .
CC1(C)CC(=O)C2=C(C1)N=C1SCCC(=O)N1C2c1cccc([N+](=O)[O-])c1 (centres undefined) | . | 12 | . | . | . | .
CCN(/C=N/c1sc2c(c1C#N)CCCCC2)CC | . | 13 | . | . | . | .
Cc1cc(C)cc(C(=O)N(CCc2ccccc2)C2CC3CCC(C2)N3C)c1 (centres undefined) | . | / | . | . | . | /
CC(=O)CSc1nnc(-c2ccc3c(c2)OCO3)o1 | . | . | . | . | . | /
Cc1cnc(NC(=O)c2nn(C)cc2[N+](=O)[O-])s1 | . | . | . | . | . | /
CCN(c1cccc(C)c1)S(=O)(=O)c1ccc2c(c1)N(C(C)=O)CCS2 | . | / | . | . | . | /
COc1ccc(Cl)c2c1[nH]c1nc(SCc3cccnc3)nnc12 | . | 13 | . | . | . | .
Cc1ccc(S(=O)(=O)c2nc(Nc3ccccc3)sc2Cl)cc1 | . | . | . | . | . | /
O=C(COc1ncnc2ccccc12)c1ccc2c(c1)OCCO2 | . | . | . | . | . | /
Cc1ccn2cc(CNS(=O)(=O)c3cccs3)nc2c1 | . | 13 | . | . | . | .
C/C(CC(=O)Nc1ccc2c(c1)OCO2)=N\NC(=O)c1ccccc1N | . | 12 | . | . | . | .
COc1ccc(C(=O)COc2ccc(F)cc2)c(O)c1 | . | 18 | . | . | . | .
CC(C)NS(=O)(=O)c1ccc(OCC(=O)N2CCc3ccccc3C2)cc1 | . | 13 | . | . | . | .
